Our source for the growth values is PubChem BioAssay (NCI).

The structures appear in SMILES notation. The panel holds about 83,000 compounds, 20% with a hit somewhere; the sample as a whole holds those more often.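 Cell lines were cultured in 96-well plates, exposed to a single compound concentration, and assessed for percent growth 48 hours later.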 Values without a mark were called inactive. The source made the active and inactive calls. How the source made its calls: active means growth percent below 10; inactive means the rest.

The first test has as its system SK-MEL-5 melanoma. The test can be described thus: NCI-60 one-dose screen, 48 h (100 = growth as untreated, 0 = no growth, -100 = all killed). Conditions: 10 µM unless noted.
Turning to `COC(=O)c1ccc2c(c1)nc(-c1ccc(O)c(OC)c1)n2-c1cc(C(C)(C)C)[nH]n1`, the growth was 83.6%.
As to `Cc1nc(N)[nH]c(=O)c1C`, the growth was 108%.
Still for that read-out and setting: as for `O=C1/C(=C/c2ccc([N+](=O)[O-])o2)Oc2ccc(Cl)cc21`, the figure is 18.4%.
`O=[N+]([O-])c1ccc2c(c1)S(=O)c1cc([N+](=O)[O-])ccc1N2`: the growth is 96.2%.
Still for that read-out and setting: as for `Clc1ccc2nc(Cl)c3ccccc3c2c1`, the figure is 84.4%; as for `CC(=O)Oc1ccc(C23c4ccccc4C2(OC(C)=O)c2cc(OC(C)=O)ccc23)cc1` (centres undefined), 88.8%.
For `Nc1ccc2c(c1)/C(=N/O)c1cc([N+](=O)[O-])ccc1-2`, the growth was 80.9%.
For the molecule `CN1CCCC1c1cccnc1` (centres undefined), the growth was 87.7%.
As to `COc1ccc(-c2cnnn2-c2cc(OC)c3c(c2)OCO3)cc1`, the growth is 18.1%.
As for `Cc1nn(-c2ccc(Br)cc2)c2nc3c(nc12)C(=O)C(=O)c1ccccc1-3`, the growth was 89.6%.
Same read-out and setting: the value for `Cn1cc(-c2csc(-c3cn(C)c4ncccc34)n2)c2cc(Br)cnc21` was 79.3%.
As for `OC(Cc1cccnc1)c1ccccc1` (centres undefined), the growth is 102%.
Same read-out and setting: as for `C/C(=N/N=C(N)N)c1ccc(Cl)cc1`, the figure is 94.1%; as for `Cc1nn(-c2ccccc2)c2nc3c(nc12)C(=O)CCC3`, 88.3%; as for `C[n+]1ccc(C#N)c2ccccc21`, 99.1%.
As for `CCCCCCCC/C=C/CCCCCCCC1=NC(C)(C)CN1CC(C)O` (centres undefined), the growth was 53.3%.
Same read-out and setting: as for `O=C1Nc2ccccc2C12Nc1cc(Cl)ccc1S2` (centres undefined), the figure is 81.7%; as for `CCC(CC)NCCCCCNc1cc(OC)cc2cccnc12`, 95.4%; as for `CCC(CCC(C)C1CCC2C3CC=C4CC(O)CCC4(C)C3CCC12C)C(C)C` (centres undefined) (tested in a mixture with another compound), 96%.
Still for that read-out and setting: as for `Cc1nn(-c2ccc(Cl)cc2)c2nc3c(nc12)c(=O)oc1ccccc13`, the figure is 114%.
On to `Cc1cc(NC(=O)c2ccc(N)cc2)ccc1N=Nc1ccc2c(O)c(N=Nc3ccc(Cl)c(S(=O)(=O)O)c3)c(S(=O)(=O)O)cc2c1`, for which the growth was 65.1%.
On to `CN(C)c1nc(-c2ccco2)n2nc(-c3ccco3)cc2n1`, for which the growth is 81.8%.
The same measure, in the same setting: as for `C[C@]12C[C@H](O)[C@H]3[C@@H](CCC4=CC(=O)CC[C@@]43C)[C@@H]1CC[C@@H]2C(=O)CO`, the figure is 91%; as for `Cn1c(N)c(N=O)c(=O)[nH]c1=O`, 102%.
On to `Nc1nc(SCc2ccccc2Cl)c(-c2ccccc2)c(SCc2ccccc2Cl)n1`, for which the growth was 109%.
On the same count and under the same terms, the value for `O=C(CSCC(=O)N/N=C/c1ccccc1O)N/N=C\c1ccccc1O` was 24%; that for `O=C(O)C(=O)O` was 99.5%; that for `Cc1nn(-c2ccccc2)c2ncc3c(c12)C(=O)N(Cc1ccccc1)C3=O` was 99.5%.
With `Cc1ccc(NC(=O)COC(=O)c2ccc(S(=O)(=O)N3CCCCCC3)cc2)cc1`, the growth is 104%.
Consider `Cc1ccc2c(c1)C(=O)/C(=C/c1ncc([N+](=O)[O-])n1C)O2`, for which the growth was -38.5% (active).
As to `CC1CC(C)/C(=N/NC(N)=O)C(C(O)CC2CCC(=O)NC2=O)C1` (centres undefined), the growth is 31.7%.
Take `CCC(c1ccccc1)c1noc(CCN(CC)CC)n1` (centres undefined): the growth is 102%.
On the same count and under the same terms, as for `O=C1Cc2cc(CCn3cncn3)c(Cl)cc2N1`, the figure is 40.1%; as for `Cc1nn(-c2ccccc2)c2nc(Cl)c(/C=C/C(=O)c3ccccc3)c(-c3ccccc3)c12`, 96.3%; as for `COc1ccc(/C=C2\NC(=S)NC2=O)cc1`, 107%.
In the case of `Cn1cc(-c2csc(-c3c[nH]c4ncccc34)n2)c2cc(F)cnc21`, the growth was 61.4%.
The same measure, in the same setting: the value for `O=C1NC(=O)/C(=C\c2ccccc2)C2=C1CCCC2` was -78.7% (active).

A further test concerns UACC-62 melanoma. Described as above. Conditions: 10 µM unless noted.
Regarding `COC(=O)c1ccc2c(c1)nc(-c1ccc(O)c(OC)c1)n2-c1cc(C(C)(C)C)[nH]n1`, the growth was 88.3%.
The same measure, in the same setting: as for `Cc1nc(N)[nH]c(=O)c1C`, the figure is 91.1%.
The same measure, in the same setting: as for `O=C1/C(=C/c2ccc([N+](=O)[O-])o2)Oc2ccc(Cl)cc21`, the figure is -89% (active); as for `O=[N+]([O-])c1ccc2c(c1)S(=O)c1cc([N+](=O)[O-])ccc1N2`, 93.5%.
The same measure, in the same setting: the value for `Clc1ccc2nc(Cl)c3ccccc3c2c1` was 96.2%; that for `CC(=O)Oc1ccc(C23c4ccccc4C2(OC(C)=O)c2cc(OC(C)=O)ccc23)cc1` (centres undefined) was 77.8%; that for `Nc1ccc2c(c1)/C(=N/O)c1cc([N+](=O)[O-])ccc1-2` was 73.1%.
On to `CN1CCCC1c1cccnc1` (centres undefined), for which the growth is 94.1%.
Still for that read-out and setting: as for `COc1ccc(-c2cnnn2-c2cc(OC)c3c(c2)OCO3)cc1`, the figure is 26.8%.
On the same count and under the same terms, the value for `Cc1nn(-c2ccc(Br)cc2)c2nc3c(nc12)C(=O)C(=O)c1ccccc1-3` was 90.6%; that for `Cn1cc(-c2csc(-c3cn(C)c4ncccc34)n2)c2cc(Br)cnc21` was 82.9%; that for `OC(Cc1cccnc1)c1ccccc1` (centres undefined) was 97.4%.
As for `C/C(=N/N=C(N)N)c1ccc(Cl)cc1`, the growth was 91.2%.
On to `Cc1nn(-c2ccccc2)c2nc3c(nc12)C(=O)CCC3`, for which the growth was 86.3%.
With `C[n+]1ccc(C#N)c2ccccc21`, the growth was 115%.
Take `CCCCCCCC/C=C/CCCCCCCC1=NC(C)(C)CN1CC(C)O` (centres undefined): the growth is 3.95% (active).
On to `O=C1Nc2ccccc2C12Nc1cc(Cl)ccc1S2` (centres undefined), for which the growth was 80.9%.
Consider `CCC(CC)NCCCCCNc1cc(OC)cc2cccnc12`, for which the growth is 94.4%.
Still for that read-out and setting: as for `CCC(CCC(C)C1CCC2C3CC=C4CC(O)CCC4(C)C3CCC12C)C(C)C` (centres undefined) (tested in a mixture with another compound), the figure is 95%; as for `Cc1nn(-c2ccc(Cl)cc2)c2nc3c(nc12)c(=O)oc1ccccc13`, 102%.
For `Cc1cc(NC(=O)c2ccc(N)cc2)ccc1N=Nc1ccc2c(O)c(N=Nc3ccc(Cl)c(S(=O)(=O)O)c3)c(S(=O)(=O)O)cc2c1`, the growth is 88.5%.
On to `CN(C)c1nc(-c2ccco2)n2nc(-c3ccco3)cc2n1`, for which the growth was 82.2%.
On the same count and under the same terms, the value for `C[C@]12C[C@H](O)[C@H]3[C@@H](CCC4=CC(=O)CC[C@@]43C)[C@@H]1CC[C@@H]2C(=O)CO` was 91.4%.
With `Cn1c(N)c(N=O)c(=O)[nH]c1=O`, the growth was 103%.
Still for that read-out and setting: as for `Nc1nc(SCc2ccccc2Cl)c(-c2ccccc2)c(SCc2ccccc2Cl)n1`, the figure is 99.6%.
On the same count and under the same terms, as for `O=C(CSCC(=O)N/N=C/c1ccccc1O)N/N=C\c1ccccc1O`, the figure is 11.2%; as for `O=C(O)C(=O)O`, 98.7%; as for `Cc1nn(-c2ccccc2)c2ncc3c(c12)C(=O)N(Cc1ccccc1)C3=O`, 75%.
Same read-out and setting: as for `Cc1ccc(NC(=O)COC(=O)c2ccc(S(=O)(=O)N3CCCCCC3)cc2)cc1`, the figure is 95%.
On to `Cc1ccc2c(c1)C(=O)/C(=C/c1ncc([N+](=O)[O-])n1C)O2`, for which the growth was -13% (active).
In the case of `CC1CC(C)/C(=N/NC(N)=O)C(C(O)CC2CCC(=O)NC2=O)C1` (centres undefined), the growth was 46.3%.
Regarding `CCC(c1ccccc1)c1noc(CCN(CC)CC)n1` (centres undefined), the growth is 98.9%.
With `O=C1Cc2cc(CCn3cncn3)c(Cl)cc2N1`, the growth was 68.2%.
The same measure, in the same setting: the value for `Cc1nn(-c2ccccc2)c2nc(Cl)c(/C=C/C(=O)c3ccccc3)c(-c3ccccc3)c12` was 102%.
Take `COc1ccc(/C=C2\NC(=S)NC2=O)cc1`: the growth was 95.3%.
The same measure, in the same setting: as for `Cn1cc(-c2csc(-c3c[nH]c4ncccc34)n2)c2cc(F)cnc21`, the figure is 64.7%; as for `O=C1NC(=O)/C(=C\c2ccccc2)C2=C1CCCC2`, 30%.
